Data taken from publication PMC9838217, “Structure of SALL4 zinc finger domain reveals link between AT-rich DNA binding and Okihiro syndrome”.
Residue numbers refer to the chain shown, from its start.

Columns and labels:
Experiment in all cases: HT-SELEX; high values mean tight binding
Settings in all cases: protein: recombinant; vector His6-GST; dsDNA, one strand shown
SALL4 ZFC4 WT (HT-SELEX) = target: T1, SALL4 ZFC4 WT (HT-SELEX) (Mus musculus, UniProt Q8BX22 870-940)
T1 sequence: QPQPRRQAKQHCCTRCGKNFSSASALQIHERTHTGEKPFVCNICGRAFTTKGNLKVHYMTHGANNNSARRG
In short: (§1)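 Purified recombinant mouse SALL4 zinc finger cluster 4 (residues 870–940, 1 µg) was incubated with library DNA (1.5 µg first cycle, 200 ng later) in 100 µl buffer (10 mM Tris–HCl pH 7.5, 50 mM NaCl, poly(dI-dC), DTT) for 10 min at room temperature. Ni2+ bead-captured complexes were washed, PCR-amplified and reselected for up to 6 cycles, in triplicate, then MiSeq-sequenced and scanned for 6-mers. Binding signal is each canonical k-mer's read fraction as fold change versus the initial random library.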

[1] = target: T2, SALL4 ZFC4 R900W (HT-SELEX) (Mus musculus, UniProt Q8BX22 870-940, R900W)
T2 sequence: T1 sequence with R31W
In short: as §1

[2] = target: T3, SALL4 ZFC4 G921D (HT-SELEX) (Mus musculus, UniProt Q8BX22 870-940, G921D)
T3 sequence: T1 sequence with G52D
In short: as §1

| Sequence | binding signal (SALL4 ZFC4 WT (HT-SELEX)) [fold-change vs cycle 0] | binding signal [1] [fold-change vs cycle 0] | binding signal [2] [fold-change vs cycle 0] |
| --- | --- | --- | --- |
| CACAAA | 0.978 ± 0.0432 | 1.1 ± 0.0594 | 1.09 ± 0.0653 |
| CTTTAC | 1.34 ± 0.0196 | 1.5 ± 0.0474 | 1.36 ± 0.0809 |
| TCTGAA | 1.3 ± 0.0929 | 1.43 ± 0.078 | 1.37 ± 0.111 |
| ACAAGG | 0.796 ± 0.0489 | 0.976 ± 0.041 | 0.945 ± 0.0282 |
| AAATAA | 3.25 ± 0.208 | 2.56 ± 0.166 | 2.14 ± 0.25 |
| TAAGGA | 1.59 ± 0.0522 | 1.71 ± 0.0756 | 1.54 ± 0.114 |
| GATTCC | 0.9 ± 0.0488 | 0.964 ± 0.0255 | 1.03 ± 0.0179 |
| AATCCC | 0.882 ± 0.0212 | 0.932 ± 0.0228 | 0.963 ± 0.0176 |
| AGTATC | 1.37 ± 0.0932 | 1.48 ± 0.12 | 1.44 ± 0.125 |
| TCCCAA | 0.743 ± 0.0235 | 0.826 ± 0.0256 | 0.872 ± 0.0393 |
| ACGCTA | 0.566 ± 0.0296 | 0.638 ± 0.0194 | 0.754 ± 0.0468 |
| TAAAGA | 2.04 ± 0.114 | 2.15 ± 0.111 | 1.82 ± 0.201 |
| AGTCAC | 0.789 ± 0.043 | 0.9321 ± 0.00858 | 0.975 ± 0.0241 |
| AGAGAC | 0.8 ± 0.0496 | 0.927 ± 0.0137 | 0.985 ± 0.0357 |
| CAATGC | 0.595 ± 0.019 | 0.673 ± 0.0218 | 0.807 ± 0.0224 |
| ATTTTG | 1.66 ± 0.083 | 1.5 ± 0.0395 | 1.44 ± 0.0553 |
| CTGCTA | 0.699 ± 0.028 | 0.757 ± 0.0335 | 0.816 ± 0.0523 |
| ATACGG | 0.67 ± 0.0205 | 0.767 ± 0.0197 | 0.808 ± 0.0319 |
| CGATTC | 0.682 ± 0.0336 | 0.738 ± 0.0472 | 0.84 ± 0.0386 |
| CGTTAG | 0.723 ± 0.0258 | 0.82 ± 0.0289 | 0.902 ± 0.0446 |
| CAGTCG | 0.32 ± 0.0306 | 0.389 ± 0.0206 | 0.497 ± 0.0334 |
| GCATCA | 0.645 ± 0.017 | 0.724 ± 0.00868 | 0.83 ± 0.0436 |
| TCATCA | 1.46 ± 0.0322 | 1.56 ± 0.0457 | 1.49 ± 0.0698 |
| CCCAAG | 0.456 ± 0.0184 | 0.532 ± 0.00725 | 0.619 ± 0.0423 |
| CATATA | 2.3 ± 0.215 | 1.91 ± 0.115 | 1.71 ± 0.163 |
| CCACAG | 0.371 ± 0.0258 | 0.424 ± 0.0221 | 0.535 ± 0.0512 |
| AGGAGG | 0.615 ± 0.0373 | 0.701 ± 0.0545 | 0.762 ± 0.023 |
| TAGTAA | 2.21 ± 0.0521 | 2.24 ± 0.0692 | 1.89 ± 0.181 |
| TATCAA | 2.32 ± 0.148 | 2 ± 0.128 | 1.87 ± 0.178 |
| ACACGA | 0.663 ± 0.0255 | 0.777 ± 0.0248 | 0.869 ± 0.0214 |
